Sampled rows, rich in hits. Any-hit rate of the full collection: about 3.3%.
BoNT F protease = BoNT/F light chain protease inhibitors, primary screen, biochemical, flow cytometry, MLPCN library | Botulinum neurotoxin type F light chain protease (Clostridium botulinum) | AID 588497, 2011 | Multiplex microsphere protease cleavage assay | 0.22% of 360,000 active | inhibition, % at 10 µM; in the data active means inhibition above about 35%, passing the limit was not always enough; inconclusive means no clear call, values can overlap the other calls; further: plate controls were buffer without enzyme for full effect and enzyme alone for no effect
BoNT A protease = BoNT/A light chain protease inhibitors, primary screen, biochemical, flow cytometry, MLPCN library; Botulinum neurotoxin type A light chain protease (Clostridium botulinum A str. ATCC 3502); AID 588499, 2011; 0.17% of 360,000 active; inhibition, % at 10 µM; multiplex microsphere protease substrate cleavage; further: plate controls were buffer without enzyme for full effect and enzyme alone for no effect
Anthrax LF inh2 = Bacillus anthracis LF protease inhibitors, primary screen, biochemical, multiplex microsphere, MLPCN library. Lethal factor (Bacillus anthracis), P15917. multiplex microsphere protease cleavage assay. inhibition, % at 10 µM. 0.12% of 360,000 active. AID 588501, 2011; further: plate controls were buffer without enzyme for full effect and enzyme alone for no effect
Target sequence (P15917 whole entry, looked up): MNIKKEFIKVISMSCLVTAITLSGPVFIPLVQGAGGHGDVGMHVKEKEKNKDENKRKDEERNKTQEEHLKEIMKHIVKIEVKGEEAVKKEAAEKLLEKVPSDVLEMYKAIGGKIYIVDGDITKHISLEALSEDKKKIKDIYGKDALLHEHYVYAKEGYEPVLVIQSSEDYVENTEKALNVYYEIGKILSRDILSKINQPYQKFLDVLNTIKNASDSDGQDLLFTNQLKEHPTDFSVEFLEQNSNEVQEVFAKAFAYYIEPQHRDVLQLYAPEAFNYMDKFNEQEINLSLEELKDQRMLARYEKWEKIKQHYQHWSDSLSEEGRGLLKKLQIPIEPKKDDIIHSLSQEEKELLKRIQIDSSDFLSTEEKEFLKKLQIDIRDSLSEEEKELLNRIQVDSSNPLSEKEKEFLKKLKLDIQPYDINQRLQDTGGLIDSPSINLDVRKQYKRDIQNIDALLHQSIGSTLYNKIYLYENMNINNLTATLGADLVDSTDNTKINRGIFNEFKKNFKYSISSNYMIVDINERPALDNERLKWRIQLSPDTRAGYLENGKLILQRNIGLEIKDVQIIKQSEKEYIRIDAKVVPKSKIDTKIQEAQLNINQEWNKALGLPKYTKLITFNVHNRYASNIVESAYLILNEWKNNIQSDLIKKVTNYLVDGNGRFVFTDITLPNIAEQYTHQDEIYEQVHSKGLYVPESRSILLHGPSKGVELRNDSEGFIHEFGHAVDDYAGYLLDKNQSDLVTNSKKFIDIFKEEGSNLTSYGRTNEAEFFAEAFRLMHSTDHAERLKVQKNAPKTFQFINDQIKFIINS
MazF activator = activators of E. coli MazEF toxin-antitoxin RNase, primary screen, biochemical, fluorescence, uHTS | FAM/BHQ RNA-DNA oligo cleavage fluorescence, 5 h | Endoribonuclease toxin MazF (Escherichia coli (strain K12)), P0AE70 | 0.32% of 350,000 active | activation, % at 20 µM; in the data active means activation above about 50%
Autofluor counter = counter-screen for toxin protease inhibitors: compound fluorescence | compound autofluorescence counterscreen, microsphere flow cytometry; active compounds read high | fluorescence intensity (no concentration beside the values) | 3.1% of 360,000 active | AID 624483; in the data active means fluorescence intensity above about 16000; inconclusive means no clear call, values can overlap the other calls
PriA SSB inh = inhibitors of Klebsiella pneumoniae PriA binding to SSB C-terminal tail, primary screen, biochemical, AlphaScreen. PriA–SSB C-terminal tail interaction (Klebsiella pneumoniae). AlphaScreen SSBct-PriA binding, biotinylated peptide. inhibition, % at 33 µM. 0.6% of 430,000 active; in the data active means inhibition mostly above about 37%, no sharp cut-off; inactive means mostly below about 20%;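 further: plate controls were negative control peptide for no effect and reference peptide for full effect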
* = called active by the depositor; ? = inconclusive; . = no result given. Unless noted, no stated cut-off is given here; in the data, active means inhibition above about 30%; inconclusive means no clear call, values can overlap the other calls; inactive means below that.

SMILES	BoNT F protease	BoNT A protease	Anthrax LF inh2	MazF activator	Autofluor counter	PriA SSB inh
COc1cc(N)c2ncccc2c1	.	.	.	.	.	47*
CCc1nc2ccccc2n(CCOCCn2c(=O)c(CC)nc3ccccc32)c1=O	6	4	-1	-8	21722*	-11
O=C(N/N=C/c1cccc(Cl)c1Cl)Nc1ccccc1	4	0	-4	-1	11180	.
COc1ccc(-c2noc(CSc3nc4ccccc4c(=O)n3-c3ccccc3)n2)cc1	-3	-4	-2	-4	21618*	-2
COc1nn(C)cc1C(=O)N1CCC(C(=O)N2CCN(c3ccc(C(F)(F)F)cn3)CC2)CC1	.	.	.	.	.	0
CCOCCCNC(=O)c1c(C)[nH]c(C(=O)OCC)c1C	-2	0	-2	-1	16166*	5
O=C(NCCc1csc2nc(-c3ccc(F)cc3)nn12)C(=O)Nc1ccc(F)c(Cl)c1	.	.	.	.	.	-19
COc1ccc(CC(=O)Nc2ccc3c(c2)CCC(=O)N3)cc1OC	.	.	.	.	.	-5
CCOC(=O)Cc1nc2nc(C)cc(C)n2n1	4	0	4	-1	4604	1
Cn1c(SCc2ccc(Cl)cc2)nc(C(F)(F)F)cc1=O	-6	-2	-4	-3	20153*	-16
O=C(Nc1nc2c(F)cc(F)cc2s1)c1ccno1	.	.	.	.	.	-7
O=C(CN1CCCC1)N1c2ccccc2C=Cc2ccccc21	-2	0	0	-1	4202	-7
COc1ccc(C2SCC(=O)Nc3c2c(=O)[nH]n3C2CCCCCC2)cc1 (configuration not stated)	-6	0	-6	-5	5946	-14
CCn1c(SCC(=O)Nc2ccc(NC(=O)c3ccco3)c(OC)c2)nc2ccccc2c1=O	-6	-4	-1	-7	20994*	-7
CN(C)c1nc(OCCNC(=O)COc2ccc(Cl)cc2Cl)nc(N(C)C)n1	0	0	-2	0	22763*	-1
COc1ccccc1CNCC(O)(c1ccc(Cl)cc1)c1ccc(Cl)cc1	-17	?	-4	-14	23819*	-27
CC(/C=N/NC(=O)c1cccs1)=C\c1ccco1	-8	0	-1	4	4223	.
COC(=O)c1nn(-c2ccccc2)c(=O)cc1Oc1ccccc1	1	0	-2	4	22483*	-16
O=C(O)CCc1nn2c3ccccc3n(CC(=O)c3ccccc3)c2nc1=O	0	1	-1	1	22951*	0
CC(C)CCOc1cccc(OCC(=O)N(C)C2CCS(=O)(=O)C2)c1 (configuration not stated)	1	-1	-1	-2	16885*	-20
O=[N+]([O-])c1cc(O)c2ncccc2c1	.	.	.	-13	.	84*
NNS(=O)(=O)c1ccc(Sc2ccccn2)c([N+](=O)[O-])c1	-2	1	-14	220*	5815	1
CC(C)(C)OC(=O)NCCc1nnc(SCc2ccccc2)o1	.	.	.	-7	.	-4
O=S(=O)(O)c1cc(O)c2c(O)c(N=Nc3cc(Cl)ccc3O)c(S(=O)(=O)O)cc2c1	-26	-8	-17	5	3218	58*
NC(=NS(=O)(=O)c1ccc(Cl)cc1)c1ccccc1Cl	.	.	.	.	.	-1
SMILES	BoNT F protease	BoNT A protease	Anthrax LF inh2	MazF activator	Autofluor counter	PriA SSB inh
O=C(NCC(c1ccco1)N1CCCC1)c1cccc(NS(=O)(=O)c2ccccc2)c1 (configuration not stated)	-8	-9	-4	-6	16491*	-11
Cc1ccc2c(c1)c1c(n2C)C(C(N)=O)CCC1 (configuration not stated)	-1	0	-3	9	22355*	-15
CCCS(=O)(=O)N1CCN(c2ccccn2)CC1	7	0	-11	-1	5771	-16
CCN(CC)S(=O)(=O)c1cccc(C(=O)NCC2CCCO2)c1 (configuration not stated)	-6	0	2	2	5861	-6
COc1ccc(C(=O)Nc2nc3c(s2)CCCC3C(=O)NCc2ccc(C)cc2)cc1 (configuration not stated)	.	.	.	.	.	0
COn1c(SCc2cccc(Cl)c2)nc2ccccc2c1=O	-10	-2	-2	-1	17254*	-23
CSc1ccccc1NC(=O)CSc1nnnn1-c1ccccc1SC	-11	-1	-3	1	4278	-13
CC(Cl)C(=O)Nc1nnc(-c2ccccc2Cl)s1 (configuration not stated)	.	.	.	.	.	-1
COc1ccc(C(=O)CSc2nnc(-c3cccnc3)n2Cc2ccco2)cc1	4	0	-6	0	10586	-11
CCSc1nnc(NC(=O)c2cnccn2)s1	.	.	.	4	.	-6
CSc1ccc(NC(=O)C(C)(C)C)nn1	.	.	.	.	.	1
COCCn1cc(NC(=O)Nc2cc(C)ccc2OC)c2ccccc21	.	.	.	.	.	37*
CCOC(=O)CSc1nnc(-c2nnc(SCC(=O)OCC)n2CC)n1CC	14	11	5	1	16806*	-11
CCOc1ccc(S(=O)(=O)N=C(Nc2ccc(S(N)(=O)=O)cc2)c2ccccc2)cc1	.	.	.	.	.	1
Cc1c(C(=O)c2ccccc2)oc2cc(NC(=O)C3CC3)ccc12	.	.	.	.	.	-19
CC(CC(=O)Nc1nc(-c2ccccn2)cs1)NC(=O)c1ccccc1 (configuration not stated)	.	.	.	.	.	75*
Cc1noc(NS(=O)(=O)c2ccc(NC(=O)CC(C)C)cc2)c1C	5	0	0	-25	5670	-8
COC(=O)CSC1CCN(S(=O)(=O)C2CCCCC2)C1 (configuration not stated)	.	.	.	.	.	-14
COc1ccccc1C(CNC(=O)c1cccc(S(=O)(=O)Nc2ccc(F)cc2)c1)N1CCCC1 (configuration not stated)	6	2	3	-8	25818*	-2
N#CCn1cccc1-c1nc(-c2ccc(OC(F)(F)F)cc2)no1	.	.	.	.	.	-16
CCSc1ncnc2c1cnn2-c1ccc(F)cc1	.	.	.	.	.	-4
COc1ccccc1C=NNC(=O)CSc1cc(C)nc2ccccc12	.	.	.	.	.	-16
COC(=O)CCSc1nc(N2CCOCC2)c2c(c1C#N)CC(C)(C)OC2	-1	2	4	9	3249	-12
CCOC(=O)COc1ccc2c(c1)C(=O)CC1(CCN(C(C)=O)CC1)O2	-2	-2	-3	3	23933*	14
CN1CCN(S(=O)(=O)c2cccc(C(=O)Nc3nc(-c4ccccn4)cs3)c2)CC1	.	.	.	.	.	124*
